The source of these data is PubChem BioAssay.

Values joined by “and” are separate entries in the source; they are usually repeats but may differ in a detail not shown here. Equal values may be shown once. Active and inactive are the calls of the source. No rule for the calls is given here.

The target in one test is Cellular tumor antigen p53 (Homo sapiens) (UniProt P04637). As to the kind of experiment: kinase inhibitors altering GFP-p53 stability in HPV16-positive cells, imaging, known kinase inhibitor set, EGFP/DsRed ratio (AID 1053116).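 Also: test concentration not given here; cells exposed to compounds for 24 h at 37 °C before reading.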 To be noted: stronger effect = higher value; EGFP object count: measured here: GFP-p53 positive objects count.
Sequence of Cellular tumor antigen p53 (Homo sapiens) (P04637 whole entry, looked up): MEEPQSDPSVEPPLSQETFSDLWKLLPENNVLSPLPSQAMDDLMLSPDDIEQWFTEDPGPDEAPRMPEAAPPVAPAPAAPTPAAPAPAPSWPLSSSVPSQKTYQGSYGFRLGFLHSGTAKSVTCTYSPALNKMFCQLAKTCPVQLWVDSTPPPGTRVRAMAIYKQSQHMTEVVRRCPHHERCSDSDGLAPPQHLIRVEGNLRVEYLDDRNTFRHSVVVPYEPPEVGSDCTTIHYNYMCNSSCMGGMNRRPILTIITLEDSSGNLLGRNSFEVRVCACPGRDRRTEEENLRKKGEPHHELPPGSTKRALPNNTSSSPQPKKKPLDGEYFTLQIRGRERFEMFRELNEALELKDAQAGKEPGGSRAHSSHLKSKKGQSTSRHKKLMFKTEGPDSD
Turning to `CC(C)Nc1ncc2cc(Oc3ccc(F)cc3F)c(=O)n(C)c2n1`, the EGFP/DsRed ratio was 0.00675 (inactive) and the EGFP object count was found to be 1.

Consider `CS(=O)(=O)CCc1cccc(C(=O)c2cnn(-c3ccc(F)cc3)c2N)c1`, for which the EGFP object count is 1.5 and the EGFP/DsRed ratio is 0.152 (inactive).

Take `COc1cccc(C2=C(c3cn(C)c4cccc(OC)c34)C(=O)NC2=O)c1`: the EGFP/DsRed ratio is 0.102 (inactive) and the EGFP object count is 9.

As to `O=C1NC(=NCCc2ccc(F)cc2)SC1=Cc1ccc2ncccc2c1`, the EGFP object count is 1.5 and the EGFP/DsRed ratio is 0.0132 (inactive).

Consider `COc1cc[nH]c1C=C1C(=O)Nc2ccc(F)c(C#CC3(O)CCNCC3)c21`, for which the EGFP/DsRed ratio is 3.03 (inactive) and the EGFP object count was 467.

In the case of `COc1cccc(C2=C(c3c(C)n(C)c4ccccc34)C(=O)NC2=O)c1`, the EGFP/DsRed ratio was 0.121 (inactive) and the EGFP object count stood at 6.

With `Cc1cccc2c(C3=C(c4cn(C)c5ccccc45)C(=O)NC3=O)cn(C)c12`, the EGFP object count is 24 and the EGFP/DsRed ratio is 0.241 (inactive).

Consider `CNc1ncc2cc(Oc3ccc(F)cc3F)c(=O)n(C)c2n1`, for which the EGFP/DsRed ratio was 0.0112 (inactive) and the EGFP object count amounted to 2.5.

Consider `O=C1NC(=O)C(=Cc2ccc3ncccc3c2)S1`, for which the EGFP/DsRed ratio is 0.206 (inactive) and the EGFP object count turned out to be 5.

Turning to `CCc1c(C)nc2sc3c(N)ncnc3c2c1C`, the EGFP object count was 3.5 and the EGFP/DsRed ratio was 0.129 (inactive).

On to `CC(c1ccccc1)C(C(=O)Nc1ccc(I)cc1F)N1C(=O)NC(c2ccc(OCC(O)CO)cc2)C1=O` (stereo unspecified), for which the EGFP/DsRed ratio was 0.306 (inactive) and the EGFP object count was 5.

System in a further test: not listed separately
As to the kind of experiment: IRF3 reporter activation in THP-1 macrophages, cell-based, PMA-stimulated THP-1, luminescence (AID 1053176). The conditions noted are these: PMA-differentiated THP-1, IRF3 reporter luminescence; stronger effect = higher value.
As for `Nc1c(C(=O)c2cccc(CCC3(O)CCCC3)c2)cnn1-c1ccc(F)cc1`, the fraction signal is -0.0005 (inactive).

Turning to `Cc1cccc(Oc2nccc(-c3c(-c4ccc(F)cc4)ncn3C3CCNCC3)n2)c1C`, the fraction signal is -0.0055 (inactive).

With `COc1cc2ncn(-c3cc(OCc4ccccc4C(F)(F)F)c(C(N)=O)s3)c2cc1OC`, the fraction signal was 0.0355 (inactive).

Consider `O=C1NC(=NCCc2ccc(Br)cc2)SC1=Cc1ccc2ncccc2c1`, for which the fraction signal was 0.006 (inactive).

Regarding `Cn1cc(C2=C(c3cn(C)c4cc(C(=O)O)ccc34)C(=O)NC2=O)c2ccccc21`, the fraction signal is 0.0035 (inactive).

In the case of `CCOc1ccccc1CCN=C1NC(=O)C(=Cc2ccc3ncccc3c2)S1`, the fraction signal is 0.031 (inactive).

With `Cn1cc(C2=C(c3cn(CCCCN)c4ccccc34)C(=O)NC2=O)c2ccccc21`, the fraction signal is 0.01 (inactive).

Regarding `O=c1c(Oc2ccc(F)cc2F)cc2cnc(NC3CCOCC3)nc2n1C1CCS(=O)(=O)CC1`, the fraction signal is -0.0075 (inactive).

On to `CC(C)(C)c1ccc(Oc2nccc(-c3c(-c4ccc(F)cc4)ncn3C3CCNCC3)n2)cc1`, for which the fraction signal was 0 (inactive).

`CC(CO)Nc1cc(-c2[nH]c3cccnc3c2-c2ccc(F)cc2)ccn1` (stereo unspecified): the fraction signal was -0.0075 (inactive).

Regarding `Cn1cc(C2=C(c3cccc(Cl)c3)C(=O)NC2=O)c2ccccc21`, the fraction signal was 0.0035 (inactive).

For the molecule `Cn1cc(C2=C(c3cn(C)c4ccc(OCc5ccccc5)cc34)C(=O)NC2=O)c2ccccc21`, the fraction signal is -0.016 (inactive).

For the molecule `Cn1c(=O)c(Oc2ccccc2)cc2cnc(NC3CCOCC3)nc21`, the fraction signal was -0.005 (inactive).

In the case of `Nc1c(C(=O)c2cccc(-c3cccnc3)c2)cnn1-c1ccc(F)cc1F`, the fraction signal was 0.0015 (inactive).

In the case of `COc1cc2ncn(-c3cc(O[C@@H](C)c4ccccc4Cl)c(C(N)=O)s3)c2cc1OC`, the fraction signal was -0.002 (inactive).

For `N#CCn1c(=O)c(Oc2ccc(F)cc2F)cc2cnc(NC3CCOCC3)nc21`, the fraction signal was -0.007 (inactive).

In the case of `Cn1cc(C2=C(Sc3ccccc3)C(=O)NC2=O)c2ccccc21`, the fraction signal was 0.008 (inactive).

Regarding `COc1ccc(N2Cc3cnc(Nc4ccccc4)nc3N(C3CCC(O)C3)C2=O)cc1` (stereo unspecified), the fraction signal is -0.007 (inactive).

Regarding `Cn1cc(C2=C(c3cccc(OCC(O)CO)c3)C(=O)NC2=O)c2ccccc21` (stereo unspecified), the fraction signal is 0.0035 (inactive) and -0.0025 (inactive).

As to `COc1ccccc1C(=O)c1cnc(NC2CCN(S(C)(=O)=O)CC2)nc1N`, the fraction signal was 0.0015 (inactive).

Take `Cn1cc(C2=C(NN3CCOCC3)C(=O)NC2=O)c2ccccc21`: the fraction signal is -0.016 (inactive).

Turning to `CN1CC2Cc3c(C4=C(c5cn(C)c6ccccc56)C(=O)NC4=O)c4ccccc4n3CC2C1` (stereo unspecified), the fraction signal was -0.005 (inactive) and -0.0135 (inactive).

As for `COc1ccccc1C1=C(Nc2ccccc2)C(=O)NC1=O`, the fraction signal was -0.012 (inactive).

Take `CCCn1cc(C2=C(c3cn(C)c4ccccc34)C(=O)NC2=O)c2ccccc21`: the fraction signal was 0.0035 (inactive).

For `O=C1NC(=O)C(c2ccccc2)=C1Nc1ccccc1`, the fraction signal was -0.014 (inactive).

For `COc1cccc(C2=C(c3cn(C)c4ccccc34)C(=O)NC2=O)c1`, the fraction signal was -0.003 (inactive).

Turning to `COc1cc(Nc2ncc(-c3ccccc3)o2)cc(OC)c1OC`, the fraction signal was -0.0025 (inactive).

For the molecule `CC(C)Nc1ncc2cc(Oc3ccc(F)cc3F)c(=O)n(C)c2n1`, the fraction signal was -0.0005 (inactive).

Take `CS(=O)(=O)CCc1cccc(C(=O)c2cnn(-c3ccc(F)cc3)c2N)c1`: the fraction signal was -0.0075 (inactive).

On to `CS(=O)(=O)CCNCc1ccc(-c2ccc3ncnc(Nc4ccc(OCc5ccccc5)c(Cl)c4)c3c2)o1`, for which the fraction signal is -0.0085 (inactive).

Regarding `COc1cccc(C2=C(c3cn(C)c4cccc(OC)c34)C(=O)NC2=O)c1`, the fraction signal was 0.0015 (inactive).

Consider `O=C1NC(=NCCc2ccc(F)cc2)SC1=Cc1ccc2ncccc2c1`, for which the fraction signal is 0.0035 (inactive).

Take `COc1cc[nH]c1C=C1C(=O)Nc2ccc(F)c(C#CC3(O)CCNCC3)c21`: the fraction signal is -0.005 (inactive).

Regarding `COc1cccc(C2=C(c3c(C)n(C)c4ccccc34)C(=O)NC2=O)c1`, the fraction signal was -0.0005 (inactive).

As to `Cc1cccc2c(C3=C(c4cn(C)c5ccccc45)C(=O)NC3=O)cn(C)c12`, the fraction signal was -0.0115 (inactive).

`CNc1ncc2cc(Oc3ccc(F)cc3F)c(=O)n(C)c2n1`: the fraction signal is -0.001 (inactive).

As to `O=C1NC(=O)C(=Cc2ccc3ncccc3c2)S1`, the fraction signal is 0.005 (inactive).

Turning to `CCc1c(C)nc2sc3c(N)ncnc3c2c1C`, the fraction signal was -0.001 (inactive).

With `CC(c1ccccc1)C(C(=O)Nc1ccc(I)cc1F)N1C(=O)NC(c2ccc(OCC(O)CO)cc2)C1=O` (stereo unspecified), the fraction signal was 0.0035 (inactive).
